# Compound activity: PubChem, National Center for Advancing Translational Sciences (NCATS)
# Shown is part of a subset that was picked to be rich in hits.
# Apoferritin bind – candidate novel general anesthetic via apoferritin binding; Potency, µM (doses to about 77.5 µM), usual class: inhibitors; apoferritin/1-aminoanthracene competitive binding, fluorescence; AID 485281; 350,000 compounds, 0.074% hits; P02791; also: nearly all actives have a fitted effect of over 20% in size
# Target sequence (P02791 2-175 limits assumed): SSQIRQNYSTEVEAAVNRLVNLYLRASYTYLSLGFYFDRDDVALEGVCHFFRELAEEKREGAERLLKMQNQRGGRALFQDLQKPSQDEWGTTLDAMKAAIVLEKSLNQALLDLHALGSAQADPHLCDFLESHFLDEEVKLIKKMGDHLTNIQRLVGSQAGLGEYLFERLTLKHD
#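 Steps: apoferritin (10 uM) was premixed with half-saturated 1-AMA in PBS, compounds were pin-transferred, plates stood 10 min at room temperature, fluorescence was read at 380/535 nm, and curves were fitted with a Hill equation.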
# Eya2 inh – Eya2 (human) phosphatase inhibition; 330,000 compounds, 0.006% hits; Potency, µM (top dose mostly 76.9 µM), most hits filed as inhibitors; AID 488837; recombinant Eya2, OMFP fluorescence dephosphorylation (OMFP is methylfluorescein phosphate); O00167
#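 Eya2 protein (added as 0.2 uM solution) was preincubated with compound for 10 min at ambient temperature in 50 mM HEPES pH 7.5, 50 mM NaCl, 5 uM MgCl2, 0.05% BSA, 1 mM DTT. OMFP (added at 50 uM) then reacted 10 min; fluorescence read at 485/525 nm.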
# Six1-Eya2 inh – Six1/Eya2 interaction inhibition | activity change, % (concentration not given with the values) | 360,000 compounds, 0.56% hits | AlphaScreen GST-Six1/His-Eya2 binding, biochemical; stronger effect = lower value | Q15475+O00167 | AID 651725; in the data active = activity change below about -65%; inconclusive = mostly about -30% to -63%
#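 AlphaScreen luminescence read after one hour at 37 °C in darkness. Pin-transferred compounds met GST-Six1 and His-Eya2 protein (5X stock 250 nM/500 nM) plus glutathione donor and Ni-chelate acceptor beads (5X, 50 ug/mL).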
# KDM4E inh – inhibitors of human JMJD2E histone demethylase; B2RXH2; JMJD2E catalytic domain, FDH-coupled NADH fluorescence (FDH is formaldehyde dehydrogenase); Potency, µM (doses to about 57.1 µM), actives largely listed as inhibitors; 230,000 compounds, 1.6% hits; AID 2147; active = well fitted inhibition curve with a large enough effect, not every such curve was filed as active; inconclusive = small, poorly fitted or top-dose-only effect, or another doubt; inactive = no such curve, though single readings can be large or run the other way; also: nearly all actives have a fitted effect of over 50% in size
# GALK inh – inhibitors of human galactokinase. Purified GALK, Kinase-Glo residual ATP luminescence. Potency, µM (top dose mostly 57.5 µM), most hits filed as inhibitors. 270,000 compounds, 0.007% hits. AID 1868
# Target sequence (P51570 whole entry, looked up): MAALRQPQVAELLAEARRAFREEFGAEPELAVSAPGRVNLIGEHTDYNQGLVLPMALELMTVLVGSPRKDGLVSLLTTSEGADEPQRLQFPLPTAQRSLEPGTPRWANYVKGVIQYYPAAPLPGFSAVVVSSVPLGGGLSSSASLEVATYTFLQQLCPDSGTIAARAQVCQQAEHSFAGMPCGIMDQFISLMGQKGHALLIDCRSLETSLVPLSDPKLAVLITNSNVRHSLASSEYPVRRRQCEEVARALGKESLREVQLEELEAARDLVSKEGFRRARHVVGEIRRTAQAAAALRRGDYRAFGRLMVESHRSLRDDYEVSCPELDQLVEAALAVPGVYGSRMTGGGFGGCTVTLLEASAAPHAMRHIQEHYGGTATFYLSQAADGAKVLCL
#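 Kinase-Glo Plus luminescence measured ATP left after a 1 h room-temperature reaction. The reaction used 5 nM GALK, 100 uM galactose and 35 uM ATP at pH 8.0 (20 mM HEPES, 5 mM MgCl2, 60 mM NaCl, 1 mM DTT, 0.01% BSA).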
# CtBP-E1A inh – CtBP/E1A binding inhibition; AlphaScreen GST-E1A/His-CtBP binding, 1536-well; stronger effect = lower value; activity change, % (concentration not given with the values); 340,000 compounds, 0.49% hits; in the data active = activity change below about -65%; inconclusive = mostly about -30% to -63%
#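 In 5 uL wells, 23 nL compound meets equimolar GST-E1A and His-CtBP (5X stock 125 nM each) for 2 h, 37 °C. Beads (5X, 50 ug/mL) then 1 h, 37 °C, dark.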
# A number is an active result; - = inactive; ? = inconclusive; . = not tested or not shown; [ ] = remark or other dose. Unless noted, calls follow the shape of the dose curve; as a rule, active = well fitted curve in the direction sought with a large enough effect; inconclusive = small, poorly fitted or top-dose-only effect, or another doubt; inactive = no such curve, though single readings can be large; an effect the other way counts as inactive or inconclusive.
SMILES,Apoferritin bind,Eya2 inh,Six1-Eya2 inh,KDM4E inh,GALK inh,CtBP-E1A inh
COc1ccc(OCc2nnc3n2N=C(c2ccc(OC)cc2)CS3)cc1,8.91µM,-,-,-,-,-
COC(=O)CCCC(=O)OC,.,-,-,.,.,-
CCCCNC(=O)C(C#N)c1nc2ccccc2nc1N1CCN(c2ccccc2F)CC1 (stereo not given),-,-,-,31.6µM,-,-
COc1cccc(-c2coc3c(C)c4oc(=O)c(CC(=O)O)c(C)c4cc23)c1,-,-,-,.,-,-
CC1(C)CC(=O)C(CS(=O)(=O)c2ccccc2)=C(O)C1,31.6µM,-,-,.,-,-
O=C(NCc1cc([N+](=O)[O-])ccc1O)c1cccc(NS(=O)(=O)c2ccccc2)c1,-,-,-83,.,-,-89
COC(=O)c1ccc(C(NC(=O)OCc2ccccc2)/C(=C/[C@@H](C)C(=O)NCc2nc3ccccc3n2C)c2cccnc2)cc1 (stereo not given in full),-,.,.,-,.,.
C=CCNC(=S)/C(=C(/[O-])c1ccc([N+](=O)[O-])cc1)[n+]1ccccc1,-,-,-,22µM,-,.
O=C(O)CCCC/C=C\C[C@@H](O)/C=C/C=C/C=C\[C@@H](O)CCCC(=O)O,.,.,.,-,.,.
COc1ccc(C(=O)Nc2nnc(SCc3cc(=O)n4cc(Cl)ccc4n3)s2)cc1,-,.,.,.,.,.
S=C(Nc1ccc2nsnc2c1)N1CCCCC1,-,-,-,11µM,-,-
O=C1C(Cl)=C(Nc2ccccc2)C(=O)c2ccccc21,-,-,-,-,-,-
COc1cccc([C@H](O)Cn2cc(-c3cccc(CON=C(C)C)c3)nn2)c1,-[15.3 µM],.,.,.,.,.
N#Cc1ccc2c(c1)C[C@]1(CCCCN3C(=O)c4ccccc4C3=O)Oc3cc(-c4ccccc4)oc(=O)c3[C@H]2O1,-[15.3 µM],-[15.4 µM],.,.,.,.
CCOc1ccc(NCC2CCOC(C)(C)C2)cc1 (stereo not given),-,-,-,20µM,-,-
CO[C@@H]1COC(=O)[C@@H](CCSC)NC(=O)C/C=C\[C@@H](C)COC(=O)[C@H](C)NC(=O)C/C=C\[C@H]1C,-[15.3 µM],.,.,.,.,.
CC(C)(C)NC(=O)c1cccc(NC(=O)c2ccc(NC(=O)c3ccco3)cc2)c1,-,-,-79.4,-,-,-
COc1ccc(C[C@@](C)(N)C(=O)O)cc1OC,-,.,.,11µM,.,.
O=C1OCc2cc(NS(=O)(=O)c3cccs3)ccc21,-,-,-,-,-,-
Nc1ccc(Nc2ccccc2)c(Cl)c1,7.9µM,-,?,-,-,-
CCOC(=O)c1ccccc1NC(=O)N1CC(C)Oc2ccc(C)cc21 (stereo not given),-,.,.,.,.,.
CCN(CC)c1ccc(/C=N\N2CCN(Cc3ccc(C)cc3)CC2)cc1,-,-,-65.5,-,-,?
COc1ccnc(CS(=O)c2nc3ccc(OC(F)F)cc3[nH]2)c1OC (stereo not given),-,.,.,?,.,.
O=C(CC1N=C2c3ccccc3N=C(SCC(=O)Nc3cccc(Cl)c3)N2C1=O)NCc1cccs1 (stereo not given),-,.,.,.,.,.
COc1cc2c(cc1OC)-c1cc(NCc3ccccn3)nc(=O)n1CC2,-,-,-78,?,-,?
SMILES,Apoferritin bind,Eya2 inh,Six1-Eya2 inh,KDM4E inh,GALK inh,CtBP-E1A inh
CCCSc1nnc2c(n1)OC(c1sccc1C)Nc1ccccc1-2 (stereo not given),-,.,.,.,.,.
O=C(CN1C(=O)CCSc2ccc(S(=O)(=O)N3CCCC3)cc21)Nc1cccc(F)c1,-,.,.,.,.,.
COc1ccc(N2CCN(CC(=O)Nc3cc(C)on3)CC2)cc1,-,-,-,25µM,-,-
COc1cccc(/C=N/NC(=O)c2cc(-c3cccn3C)n[nH]2)c1,-,-,?,-,.,?
Cc1ccn2c(Nc3ccccc3)c(-c3ccccn3)nc2c1,-,-,-73.7,-,-,-78.3
Cc1cc(NC(=O)N2CCC(CN3CCCCCC3)CC2)ccc1Br,-,.,.,.,.,.
C=CS(=O)(=O)c1c2cc(OC)ccc2nc2ccc(OC)cc12,.,.,-,.,.,-
CC(=O)c1cc(O)c2ccccc2c1O,-,-,-,14.1µM,-,.
Oc1ccc(Cl)c2cccnc12,-,.,-91.5,?,.,-94.9
CCOC(=O)Cc1nnc(NC(=O)c2ncn[nH]2)s1,-,-,?,-,-,-71
CCCCC/C=C\C/C=C\C/C=C\C/C=C\CCCCCC(=O)NCCc1ccc(O)c(O)c1,.,.,.,-,.,.
COc1ccc(/C=C2\SC(=S)N(C(Cc3ccccc3)C(=O)O)C2=O)cc1 (stereo not given),?,-,-,-,-,-
O=[N+]([O-])c1cc2cccnc2c2ncccc12,-,-,?,-,-,.
O=C(CSc1ncn[nH]1)c1cccc([N+](=O)[O-])c1,-,-,-,7.9µM,-,-
O=C(O)c1ccccc1-c1ccccc1C(=O)Nc1ccc2c(c1)[nH]c(=O)c1ccccc12,-,-,-72.2,?,-,-
Oc1ccc(/C=N/N2CCN(C3c4ccccc4-c4ccccc43)CC2)cc1O,-,-,-,15.8µM,-,-
COC(=O)C1(C)C=CC2(CCCCC2)N1C(=O)c1ccccc1 (stereo not given),-,.,.,-,.,.
O=C1NN(C(=O)Nc2ccc(Br)cc2)C(c2ccccc2)C1c1ccccc1 (stereo not given),-,.,.,.,.,.
Cc1cc(NC(=O)CSc2nnc(-c3ccco3)o2)no1,-,.,-74.2,-,-,-90.5
CC(=O)c1ccc2c(c1)C1C=CCC1C(C(=O)O)N2 (stereo not given),-,-,-68.3,-,-,?
COc1cccc(/C=N/NC(=O)c2c(-c3ccccc3)noc2C)c1O,-,-,-90,32µM,-,-91
CC(C)(C)c1ccc(OCC(=O)NC(Cc2c[nH]c3ccccc23)C(=O)O)cc1 (stereo not given),-,.,.,.,.,.
Cc1ncc(CO)c(/C=N/NC(=O)c2ccoc2C)c1O,.,-,-82.0,.,.,-86.9
CC(=O)c1cc2c(cc1NC(=O)Cn1nc(-c3ccc(C)cc3)ccc1=O)OCO2,-,-,-,.,-,-
CCSc1n[nH]c(=S)s1,-,-,-,25µM,-,-
SMILES,Apoferritin bind,Eya2 inh,Six1-Eya2 inh,KDM4E inh,GALK inh,CtBP-E1A inh
O=C(Nc1nccs1)c1ccc(S(=O)(=O)NCC2CCCCC2)cc1,14.1µM,-,-,-,-,-
COc1ccccc1NC(=O)Cn1nc(-c2ccc3c(c2)OCCO3)ccc1=O,11µM,-,-,?,-,-
CC(N)(Cc1ccc(O)c(O)c1)C(=O)O (stereo not given),.,-,.,3.5µM,.,.
O=c1[nH]c(-c2ccccn2)nc(C(F)(F)F)c1Br,-,-,-76,-,-,-83
O=C(/C=C/c1ccc(O)c(O)c1)OC1C(O)CC(OC(=O)/C=C/c2ccc(O)c(O)c2)(C(=O)O)CC1O (stereo not given),-,-,-,3.2µM,-,-
Cc1nc2c(-c3ccccc3)c(C)[nH]n2c(=O)c1Cc1ccccc1,-,-,?,?,-,.
